Where “and” joins values, the source holds several entries; their conditions need not be identical. Equal entries are not always repeated. Records with an inconclusive call do not appear. Calls of active or inactive are those of the source. The call rests on the fitted dose curve; in most records, active means well fitted activation curve with a large enough effect; inconclusive means small, poorly fitted or top-dose-only effect; inactive means no such curve, though single readings can be large or run the other way.
Assay: qHTS for small molecules that induce genotoxicity in ELG1 expressing cells: Confirmatory Assay for Cherry-picked Compounds; further: nearly all actives have a fitted effect of over 35% in size
Settings: ELG1-luciferase reporter cells, luminescence, 16 h; series mostly up to 46.1 µM
From the text: Cancer cells divide rapidly compared to normal cells in the body. During cell division, cancer cells need to duplicate their genome by DNA replication. The failure of genome duplication leads to cancer cells' death. Therefore, inhibitors of DNA replication could specifically kill cancer cells. Based on this concept, many chemotherapeutic agents were developed and have been used to treat cancer patients. However, there are a limited number of agents available in the clinical setting, and some of those that do exist have low efficacy and severe side effects. Therefore, if we can find the compounds that effectively block DNA replication either by directly damaging DNA or by inhibiting other cellular mechanisms, the options for cancer treatment will be broadened. We developed a quantitative high-throughput ELG1-luciferase reporter gene assay. Since the level of human ELG1 protein is enhanced in response to genetic stresses, increases in luciferase activity can be used to identify compounds that cause genetic stress. The data herein is the result of the confirmation assay against the cherry picked compounds selected from the primary qHTS (AID 504466). Activation is the desired outcome for this assay. NIH Chemical Genomics Center [NCGC] NIH Molecular Libraries Probe Centers Network [MLPCN] MLPCN Grant: MH092164 Assay Provider: Kyungjae Myung, National Human Genome Research Institute, NIH
For genotoxicity screening, 2,000 cells/ well (5 uL volume) were dispensed into white, solid-bottom 1536-well plates using a solenoid-based dispenser. Following transfer of 23 nL compound or DMSO vehicle by a pin tool, the plates were incubated 16 hr at 37 C, 5% CO2. Five microliter of ONE-Glo reagent (Promega) was then added to each plate. The assay plates were incubated for 30 min at room temperature followed by quantification of the luciferase activity using the PerkinElmer ViewLux CCD-based plate reader.
Potency means the concentration at half of the fitted maximal effect.

Q: Which Potency does the source give for O=c1c2ccccc2oc2c1ccc1ccccc12 here?
A: 15.8 µM (active)

Q: For CC(=O)Nc1ccc(SCC(=O)c2cc(C)n(Cc3cccs3)c2C)cc1, which Potency is on record?
A: 1.12 µM (active)

Q: With Cn1cccc1C(=O)OCC(=O)c1c[nH]c2ccccc12 as the compound, how does the Potency read?
A: 5.6 µM (active)

Q: Which Potency does the source give for Cc1sc(NC(=O)c2ccco2)c(C(c2cccnc2)N2CCN(c3ccc(F)cc3)CC2)c1C (stereo not given) here?
A: inactive

Q: With COc1cccc2c1C(=O)/C(=C\c1ccc(N(C)C)cc1)C2 as the compound, how does the Potency read?
A: 3.15 µM (active)

Q: With O=C(CSc1nc2ccccc2o1)Nc1ccccc1N1CCCCCC1 as the compound, how does the Potency read?
A: inactive

Q: Which Potency does the source give for Oc1cc2cc(-c3csc(-c4ccc(F)cc4)n3)cc3c2n1CCC3 here?
A: 6.28 µM (active)

Q: Which Potency does the source give for O=C1CCN(Cc2ccccc2)C=C1c1ccc2ccccc2c1 here?
A: 14.1 µM (active)

Q: With CC(=O)OCC1=C[C@H]2[C@@H]3C(C)(C)[C@]3(OC(C)=O)C[C@@H](C)[C@]2(O)[C@@H]2C=C(C)C(=O)[C@@]2(O)C1 as the compound, how does the Potency read?
A: 2.23 µM (active)

Q: For Cc1cc(C(=O)Nc2ccc(Br)cn2)sc1C, which Potency is on record?
A: 2.5 µM (active)

Q: Which Potency does the source give for O=C(NC1CCCC1)c1cc(-c2cccs2)on1 here?
A: 15.8 µM (active)

Q: For N#C/C(=C\c1cccnc1)c1ccccn1, which Potency is on record?
A: inactive

Q: Which Potency does the source give for Nc1ccccc1NC(=O)c1ccc(CNC(=O)OCc2cccnc2)cc1 here?
A: 2.81 µM (active)

Q: Which Potency does the source give for CCOC(=O)c1cc(-c2cc(OC)c(OC)c(OC)c2)nc2c1c(=O)[nH]c(=O)n2Cc1ccccc1 here?
A: 25 µM (active)

Q: Which Potency does the source give for O=C(/C=C/C#Cc1cccc(NS(=O)(=O)c2ccccc2)c1)NO here?
A: 3.15 µM (active)

Q: For O=c1[nH]c(-c2ccc(-c3cccc(Cl)c3)o2)nc2ccccc12, which Potency is on record?
A: 1.12 µM (active) and 1.41 µM (active)

Q: For CC(=O)c1cc2c(cc1NC(=O)CSc1nc3ccccc3o1)OCO2, which Potency is on record?
A: inactive

Q: Which Potency does the source give for Oc1cc(-c2ccc(N3CCCCC3)nc2)cc2cccnc12 here?
A: 25 µM (active)

Q: With O=C(CCN1C(=O)NC2(CCCC2)C1=O)Nc1ccc(-c2nc3ccccc3s2)cc1 as the compound, how does the Potency read?
A: 0.706 µM (active)

Q: Which Potency does the source give for CN(C)c1cccc(-c2nnc(N3CCC(C(N)=O)CC3)s2)c1 here?
A: 4.99 µM (active)

Q: Which Potency does the source give for CCC1CCCCN1CCCNC(=O)c1ccc2nc(N3CCC(C)CC3)sc2c1 (stereo not given) here?
A: 0.0706 µM (active)

Q: For O=C(Nc1cc(Cl)ccc1Cl)c1ccc(OC(=O)c2ccco2)cc1, which Potency is on record?
A: inactive

Q: With CN(C)c1ccc(/C=C2\C=Cc3ccccc32)c(F)c1 as the compound, how does the Potency read?
A: 1.41 µM (active)

Q: Which Potency does the source give for O=C(CSc1nnc(-c2cccc(Cl)c2)o1)Nc1ccc2c(c1)OCCO2 here?
A: 15.8 µM (active)

Q: With O=C(COc1ccccc1Cl)Nc1ccc(-c2nc3ccccc3s2)cc1 as the compound, how does the Potency read?
A: 28.1 µM (active)

Q: With NC(=O)C1CCN(c2cc(-c3ccc4c(c3)OCCCO4)ncn2)CC1 as the compound, how does the Potency read?
A: 9.96 µM (active)

Q: With CC(=O)N1CCc2cc(Br)cc(S(=O)(=O)CCC(=O)Nc3c(C)n(C)n(-c4ccccc4)c3=O)c21 as the compound, how does the Potency read?
A: inactive

Q: With CC(=NNC(=O)c1cccs1)c1ccc2c(c1)OCCO2 as the compound, how does the Potency read?
A: 14.1 µM (active)

Q: For Oc1ccc(/C=C/c2c(F)cccc2F)c2cccnc12, which Potency is on record?
A: 9.96 µM (active)

Q: For O=C(N[C@H]1/C=C\[C@@H](O)CCCC1)OCc1ccccc1, which Potency is on record?
A: 9.96 µM (active)

Q: Which Potency does the source give for Cc1cc(C(=O)COC(=O)C2=COCCO2)c(C)n1-c1ccccc1 here?
A: 0.25 µM (active)

Q: For COc1cc(C)c2c(=O)cc(-c3ccccc3)oc2c1, which Potency is on record?
A: 6.28 µM (active)

Q: Which Potency does the source give for COc1ccc(/C=C/C(=O)O/N=C(\N)c2ccccn2)cc1OC here?
A: 14.1 µM (active)

Q: With O=C1CCc2cc(NS(=O)(=O)c3ccccc3)cc3c2N1CC3 as the compound, how does the Potency read?
A: inactive

Q: With O=C1/C(=C/c2ccc(O)c(O)c2)Oc2ccccc21 as the compound, how does the Potency read?
A: 6.28 µM (active)

Q: Which Potency does the source give for Cc1nc(Nc2nc3ccccc3o2)nc2c1CCCC2 here?
A: 0.706 µM (active)

Q: With COc1cc(/C=C(\C#N)C(=O)Nc2cccc(C(=O)O)c2)ccc1OCc1ccc(Cl)cc1 as the compound, how does the Potency read?
A: 8.89 µM (active)

Q: For COC(=O)Nc1nc2ccc(C(=O)c3cccs3)cc2[nH]1, which Potency is on record?
A: 2.23 µM (active)

Q: For Cc1ccc(S(=O)(=O)Nc2cc3c4c(c2)CCN4C(=O)CC3)cc1, which Potency is on record?
A: 22.3 µM (active)

Q: With C(=C\c1nc2ccccc2s1)/c1ccc2c(c1)OCO2 as the compound, how does the Potency read?
A: 0.141 µM (active)
